Screens (PubChem)
D2 ag-1: D2 dopamine receptor (human) agonism | P14416 | HEK293 T-REx D2 cells, calcium flux agonist mode | activation, % at 2 µM | 340,000 tested, 0.53% active;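 active = activation over 3 SD above normal in the single-dose calcium agonist read, cut at about 30% in these data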; note: 0% is about no effect
Target sequence (P14416 whole entry, looked up): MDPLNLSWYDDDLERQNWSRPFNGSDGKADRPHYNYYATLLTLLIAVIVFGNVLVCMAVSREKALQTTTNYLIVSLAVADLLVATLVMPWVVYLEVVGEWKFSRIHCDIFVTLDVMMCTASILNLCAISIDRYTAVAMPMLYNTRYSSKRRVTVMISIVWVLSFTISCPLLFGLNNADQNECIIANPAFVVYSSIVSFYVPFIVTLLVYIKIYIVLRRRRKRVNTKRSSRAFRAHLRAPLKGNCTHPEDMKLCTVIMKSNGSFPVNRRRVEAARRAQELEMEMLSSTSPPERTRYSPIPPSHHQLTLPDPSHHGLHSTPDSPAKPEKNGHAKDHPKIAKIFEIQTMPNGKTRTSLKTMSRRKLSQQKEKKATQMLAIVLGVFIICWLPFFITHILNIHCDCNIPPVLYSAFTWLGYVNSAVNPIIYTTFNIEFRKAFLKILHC
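Agonism scored from kinetic calcium signal (1 read/sec, 180 s) following compound pin transfer, after a 10 s baseline. Cells: HEK293 Trex line expressing inducible D2 receptor coupled to calcium, dye-loaded after overnight culture at 30 C.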
D2 PAM-1: positively modulates the human D2 dopamine receptor allosterically | P14416 | HEK293 T-REx D2, calcium flux, EC20 dopamine potentiation | potentiation, % at 10 µM | 340,000 tested, 0.34% active | AID 485347;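 active = potentiation over 3 SD above the plate norm, cut at about 30% in these data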; note: 0% is about no effect
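Calcium flux readout, no-wash dye, 1 read/s. Inducible HEK293 Trex D2 line, overnight 30 C. Compound alone 180 s (agonist flags), then EC20 dopamine, another 180 s to score potentiation.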
D2 antagonist: antagonists of human D2 dopamine receptor; P14416; HEK293 TREx D2 cells, calcium flux, dopamine EC80; inhibition, % at 10 µM; 340,000 tested, 2% active; AID 485344; in the data active = inhibition above about 30%; inactive = below that, where a call was filed; note: 0% is about no effect
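Read-out: kinetic calcium fluorescence (1 cycle/s) in inducible HEK293 T-REx D2 cells after an EC80 dopamine addition that followed 180 s compound preincubation. Loss of the dopamine response indicates antagonism.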
D2 PAM-2: positive allosteric modulators of human D2 dopamine receptor; DiscoveRx D2 beta-arrestin cells, luminescence, 90 min; 100% = 57 uM dopamine signal; potentiation, % (no concentration beside the values); 360,000 tested, 0.23% active; AID 624464; in the data active = potentiation above about 50%; inconclusive = mostly about 30% to 49%
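D2 cells co-treated with compound plus 50 nM dopamine (EC20) for 90 min at 37 deg C to detect potentiation. Beta-arrestin recruitment was read as enzyme-fragment luminescence after 1 h at ambient temperature. Full response was set by 57 uM dopamine.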
D2 ag-2: activates the human D2 dopamine receptor; DiscoveRx PathHunter D2 beta-arrestin, luminescence, 90 min; 100% = 57 uM dopamine signal; P14416; 360,000 tested, 0.084% active; activation, % (no concentration beside the values); in the data active = activation above about 40%; inconclusive = between about 15% and that limit
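DiscoveRx PathHunter D2 beta-arrestin cells (2,100/well) attached overnight, then compound-stimulated 90 min at 37 C in HBSS/10 mM HEPES/0.1% Tween-20 buffer; beta-galactosidase complementation read by luminescence after 1 h at ambient temperature. Dopamine 57 uM final (EC100) as control.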
Starred values were filed as active, the others as inactive; ? = inconclusive; . = not tested or not shown. Sampled rows, rich in hits. Any-hit rate of the full collection: about 2.4%.

SMILES	D2 ag-1	D2 PAM-1	D2 antagonist	D2 PAM-2	D2 ag-2
Cc1cc(Cl)ccc1OCC(=O)N1CCC(c2nc3ccccc3s2)CC1	.	4	.	.	.
CCc1ccccc1NC(=O)NC1CC2CCC(C1)N2Cc1cccs1 (stereo not drawn)	-1	-18	55*	-26	-3
CC(=O)c1c(C)[nH]c(C(=O)CSc2nnc(-c3ccco3)o2)c1C	0	8	-10	-3	3
COc1cc(Br)c(C2CC(=O)Nc3cc4c(cc32)OCCO4)cc1OC (stereo not drawn)	0	4	.	.	.
COc1ccc(-c2c(-c3ccccc3)c(C(=O)C(=O)NCCCN(C)C)n3ccc4cc(OC)c(OC)cc4c23)cc1OC	0	-24	48*	-16	-2
Nc1ccc2nc3c(=O)n(C4CCCCC4)c(=O)[nH]c3nc2c1	.	-7	.	17	3
COC(=O)[C@H]1[C@H]2C[C@H]3c4[nH]c5ccccc5c4CCN3C[C@H]2CC[C@@H]1O	-1	-23	87*	-23	4
COc1ccc(N2CCN(S(=O)(=O)c3ccc4c(c3)C(C(C)C)C(=O)N4)CC2)cc1 (stereo not drawn)	0	3	.	.	.
COc1ccc(F)cc1-c1cc(C(=O)Nc2ccc(NC(C)=O)cc2)[nH]n1	.	.	.	-2	1
NC(=O)C[n+]1cccc(CNC(=O)c2ccc(OC(F)F)cc2)c1	2	1	32*	1	-4
COc1ccc(C(NC(=O)C2CCN(Cc3ccc(Oc4ccccc4)cc3)CC2)c2ccccc2C)cn1 (stereo not drawn)	.	.	.	-12	-5
COc1ccccc1/C=C/CN1CCC(Oc2ccc(C(=O)N3CCCC3)cc2)CC1	0	-20	47*	-33	-1
Cc1nc2ccc(C(=O)N3c4ccccc4CC3C)cc2s1 (stereo not drawn)	0	4	-7	5	-3
Cc1noc(-c2ccc(NCc3ccccc3)c([N+](=O)[O-])c2)n1	1	0	.	.	.
CCN(CC)C(=O)c1sc2c(c1C)c(=O)n(-c1ccc(C)c(C)c1)c(=O)n2Cc1cc(=O)n2ccccc2n1	0	0	.	.	.
COc1ccc(-c2csc3ncnc(Nc4ccc(OC)c(OC)c4)c23)cc1	0	5	.	.	.
CC(=O)c1cccc(NC(=O)C(C)OC(=O)c2ccc(-n3cnnn3)cc2)c1 (stereo not drawn)	-1	-4	-13	-8	-1
CC(=O)c1cccc(NC(=O)CN2C(=O)CC(c3ccc(C)cc3C)=Nc3ccccc32)c1	2	0	.	.	.
CSCC(C)N1CCC(n2nccc2NC(=O)c2ccc3c(c2)OCO3)CC1 (stereo not drawn)	0	-1	58*	-4	-3
Cc1cc(OCC(=O)OCC(=O)N2CCc3ccccc3C2)ccc1Cl	0	36*	24	1	-2
O=C1c2ccccc2NC(c2ccco2)N1NS(=O)(=O)c1ccccc1 (stereo not drawn)	2	2	33*	0	0
COc1ccc(CCNC(=O)NC2CCCCC2)cc1	0	5	31*	1	-1
CCC(CO)Nc1ncnc2c1cnn2-c1ccc(C)cc1 (stereo not drawn)	0	-6	.	.	.
COc1ccc(C(=O)O)c(OC)n1	-2	-7	30*	-5	-6
COc1cccc2sc(N3CCN(C(=O)CCS(=O)(=O)c4ccc(F)cc4)CC3)nc12	-2	5	.	.	.
SMILES	D2 ag-1	D2 PAM-1	D2 antagonist	D2 PAM-2	D2 ag-2
O=[N+]([O-])c1ccc(Sc2nnnn2-c2ccccc2)c(Cl)c1	-1	-6	36*	30	13
O=C(OCCc1cc2ccccc2c(=O)o1)c1ccc(F)cc1	-3	7	3	-7	-2
CC(C)=N/N=C1/NC(=O)C(CC(=O)Nc2cc(Cl)ccc2C)S1 (stereo not drawn)	0	-18	46*	-36	-4
CCc1ccc(NC(=O)COC(=O)c2nc3nc(C)cc(C)n3n2)cc1	0	37*	41*	-11	0
Cc1nn(-c2ccccc2)c(-n2cccc2)c1C(=O)NCCc1ccc(Cl)cc1	-1	9	.	.	.
Cc1ccc(C(=O)NCCc2nnc3ccc(SCC(=O)Nc4ccccc4C)nn23)cc1	0	3	41*	-6	0
CCC(=O)Nc1ccc(S(=O)(=O)NCc2cccn2Cc2cccc(C)c2)cc1	1	-5	.	.	.
COc1ccc(NC(=O)C/C(C)=N/NC(=O)CCc2ccccc2)c(OC)c1	0	-6	40*	4	-1
Cc1oc(-c2ccccc2F)nc1CSCC(=O)NCc1ccc2c(c1)OCO2	-3	33*	-4	8	-4
Cc1ccc(C(=O)c2oc3ccccc3c2NC(=O)Cc2ccccc2)cc1	1	-1	.	.	.
CCC(=O)N1CCc2cc(S(=O)(=O)NCCC(=O)N3CCN(c4ccccn4)CC3)ccc21	-1	39*	15	3	1
O=C1NC(Cc2ccccc2)c2nc3ccc(F)cc3c(=O)n2-c2ncccc21 (stereo not drawn)	.	.	.	-4	1
OCC1(Cc2ccccc2)CCN(Cc2cnn(-c3ccccc3F)c2)CC1	0	-21	31*	-18	-2
COc1ccc(N2CCN(C(=O)CCn3c(=O)c4cccn4c4cccnc43)CC2)cc1	1	-6	.	.	.
O=C(NCc1cccs1)C1CCCN1C(=O)Nc1ccc(Cl)cc1 (stereo not drawn)	1	-5	32*	.	.
CCN(C(=O)COC(=O)c1c(-c2ccccc2)noc1C)c1c(N)n(Cc2ccccc2)c(=O)[nH]c1=O	.	.	.	-8	1
CCOC(=O)c1c(NC(=O)c2ccc(S(=O)(=O)N(CC(C)C)CC(C)C)cc2)sc2c1CCN(CC)C2	0	-9	.	.	.
CCOC(=O)N1CCN(C(=O)Nc2ccc3oc(C)nc3c2)CC1	1	.	44*	?	7
O=C1NCCN1c1ncc([N+](=O)[O-])s1	59*	-10	54*	15	4
CN(C)S(=O)(=O)c1cccc(NC(=O)CNc2cccc(S(=O)(=O)N3CCCCC3)c2)c1	.	.	.	-14	-2
c1ccc(-c2csc(=Nc3cccnc3)n2CC2CCCO2)cc1 (stereo not drawn)	-1	1	30*	-17	-2
O=C(O)c1ccc2c(=O)n3c(nc2c1)/C(=C/c1ccc(C(F)(F)F)cc1)CC3	0	-1	13	1	-1
CCOC(=O)C1CCN(c2c(NCCN3CCN(c4ccccc4)CC3)c(=O)c2=O)CC1	37*	-18	-7	-7	-4
O/C(=C\c1nc2ccccc2[nH]1)c1cccs1	0	-5	10	-2	-7
